Screens deposited in PubChem by National Center for Advancing Translational Sciences (NCATS).
Shown are actives, neighbours in structure and some others; about 9% of the full set was active somewhere.
ALDH1A1 block = qHTS Assay for Inhibitors of Aldehyde Dehydrogenase 1 (ALDH1A1). Potency, µM (highest dose often 75.3 µM), without a hit: at the top dose activity, negative = inhibition, usual class: inhibitors. AID 1030, 2008. 220,000 tested, 7.3% active. Aldehyde dehydrogenase 1A1 (Homo sapiens), P00352. Purified ALDH1A1, NADH fluorescence, propionaldehyde substrate;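 note: potency is the fitted concentration of half-maximal effect; plate controls were no enzyme wells and a reference inhibitor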
HPGD inh = qHTS Assay for Inhibitors of HPGD (15-Hydroxyprostaglandin Dehydrogenase); 150,000 tested, 4.3% active; purified HPGD, NADH fluorescence kinetic, PGE2 substrate; 15-hydroxyprostaglandin dehydrogenase [NAD(+)] (Homo sapiens), P15428; AID 894, 2007; Potency, µM, without a hit: top-dose activity change, negative = inhibition, actives largely listed as inhibitors; note: potency is the fitted concentration of half-maximal effect
Target sequence (P15428 whole entry, looked up): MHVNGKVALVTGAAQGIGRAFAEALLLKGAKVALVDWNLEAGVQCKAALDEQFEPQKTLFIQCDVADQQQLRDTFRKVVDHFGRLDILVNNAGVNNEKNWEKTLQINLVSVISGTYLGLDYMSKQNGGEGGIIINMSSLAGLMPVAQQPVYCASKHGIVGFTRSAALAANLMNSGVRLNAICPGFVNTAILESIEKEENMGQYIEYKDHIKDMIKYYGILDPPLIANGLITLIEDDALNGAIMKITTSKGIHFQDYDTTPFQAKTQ
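20 nM HPGD preincubated 15 min at room temperature with compound in 50 mM Tris-HCl pH 8, 0.01% Tween 20. Started with 1 mM NAD+ and 30 uM prostaglandin E2; NADH fluorescence (360/450 nm) read 5 times over 30-s intervals, last minus first.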
IMPase inh = qHTS Assay for Identifying the Cell-Membrane Permeable IMPase Inhibitors; AID 901, 2007; CHO-M1 cells, IP1 accumulation, HTRF TR-FRET ratio; Inositol monophosphatase 1 (Rattus norvegicus), P97697; inhibition (IP1 accumulation), % at 46.1 µM; 120,000 tested, under 10 active; active = well fitted curve in the direction sought with a large enough effect in the signal ratio, not every such curve was filed as active; inconclusive = small, poorly fitted or top-dose-only effect, or a change in a side signal; inactive = no such curve, though single readings can be large or run the other way; the % refers to the signal ratio;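 note: cells stimulated with carbachol in lithium chloride buffer; plate controls were DMSO basal wells for no effect and reference inhibitor wells for full effect; higher means more IMPase inhibition seen as more IP1 and lower FRET ratio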
Target sequence (P97697 whole entry, looked up): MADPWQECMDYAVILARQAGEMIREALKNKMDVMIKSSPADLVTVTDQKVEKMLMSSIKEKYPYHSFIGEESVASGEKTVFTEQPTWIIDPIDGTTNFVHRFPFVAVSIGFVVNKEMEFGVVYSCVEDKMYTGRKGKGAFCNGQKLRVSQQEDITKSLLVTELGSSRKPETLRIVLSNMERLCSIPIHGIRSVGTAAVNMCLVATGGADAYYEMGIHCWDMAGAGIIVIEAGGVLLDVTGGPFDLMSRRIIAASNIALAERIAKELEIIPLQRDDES
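In this qHTS, compounds (final up to 46 uM) act on CHO-M1 cells that are then activated through the M1 receptor with carbachol, in pH 7.4 buffer containing 50 mM LiCl, for 30 min. IP1 accumulation is quantified by the IP-One immunoassay.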
* hit, by the source's call; [ ] = another dose, or the depositor's remark. Unless noted, calls come from the whole dose curve; as a rule, active = well fitted inhibition curve with a large enough effect (not every such curve was filed as active); inconclusive = small, poorly fitted or top-dose-only effect, or another doubt; inactive = no such curve, though single readings can be large or run the other way. Unless noted, % is set by controls: 0 for no effect and ±100 for the full control effect.

For COc1ccc(NC2CC(=O)N(c3ccccc3)C2=O)cc1 (stereo not given) the results were ALDH1A1 block inconclusive, HPGD inh -2.9% and IMPase inh 1.3.
`OCc1ccncc1.OCc1ccncc1.[Cl][Pt]([Cl])([Cl])[Cl]` gave ALDH1A1 block 2.82µM* and HPGD inh inconclusive.
Screening N#C/C(=C\c1cccc(Cl)c1)C(=O)c1ccccc1 returned ALDH1A1 block 0.708µM*.
`Cc1ccc(S(=O)(=O)N(Cc2cc3cccc(C)c3[nH]c2=O)c2ccccc2)cc1` gave ALDH1A1 block inconclusive, HPGD inh inconclusive and IMPase inh 1.1.
For CN[C@]1(C)[C@H]2CC[C@@H](C2)C1(C)C the results were ALDH1A1 block -10.1%[20.9 µM], HPGD inh 4.8% and IMPase inh 3.8[20.6 µM].
`CSc1ncnc2c1ncn2CC(=O)[C@H]1CC[C@H]2[C@H]3CCC4=CC(=O)CC[C@@]4(C)[C@@H]3CC[C@@]12C` gave ALDH1A1 block inconclusive and HPGD inh 0.1%.
For CCN(CC)S(=O)(=O)c1ccc(Cl)nc1 the results were ALDH1A1 block -3.8%.
Screening CCOC(=O)c1ccc(N2NC(=O)/C(=C/c3ccc(OC(=O)c4ccco4)c(OC)c3)C2=O)cc1 returned ALDH1A1 block inconclusive and HPGD inh 12.6µM*.
For O=[N+]([O-])c1cc(F)c2cccnc2c1O the results were ALDH1A1 block 17.8µM*.
For CC1=C(C(N)=O)C(c2cccs2)n2nc(-c3cccc(C)c3)nc2N1 (stereo not given) the results were ALDH1A1 block 3.1%, HPGD inh -0.3% and IMPase inh -7.4.
`CNC(=O)CSc1nnnn1-c1cc(C)ccc1C` gave ALDH1A1 block inconclusive, HPGD inh -7.7% and IMPase inh -8.4.
Screening CCN1CCC2(CC1)N=C(c1ccc(F)cc1)C(=S)N2C(=O)c1ccc(C(C)(C)C)cc1 returned ALDH1A1 block 28.2µM* and IMPase inh 15.7.
`O=S(=O)(Nc1ccncc1Cl)c1ccccc1` gave ALDH1A1 block 10.0%, HPGD inh -14.4% and IMPase inh 4.6.
`CC1CCc2c(sc(NC(=O)Cn3nc(C(F)(F)F)c4c3CCCCC4)c2C#N)C1` (stereo not given) gave ALDH1A1 block 25.1µM*, HPGD inh 35.5µM* and IMPase inh 6.0.
`COc1ccc(C2Oc3cc(OC)cc(OC)c3CC2O)cc1` (stereo not given) gave ALDH1A1 block -7.2% and HPGD inh -18.5%.
CN1CCCN(C2C3CC4CC(C3)CC2C4)CC1 (stereo not given) was read as ALDH1A1 block 1.5%, HPGD inh 3.4% and IMPase inh 2.4.
`Cc1cc(C=O)c(C)n1-c1sc2c(c1C(=O)O)CCCC2` gave ALDH1A1 block 4.4% and HPGD inh -0.4%.
Screening CCC1=C(OC(=O)N(CC)CC)N2C(=O)OC(=NCCc3c[nH]c4ccccc34)[C@]2(C)[C@H]2C1=CC[C@H]1C(=O)N(C)C(=O)[C@H]12 returned ALDH1A1 block -2.3% and HPGD inh -15.1%.
`C=CCN1C(=O)/C(=c2\sc3nc(=O)c(Cc4ccccc4)nn3c2=O)c2ccccc21` gave ALDH1A1 block 3.55µM*.
`Cc1c(Cl)cccc1-n1c(SCC(=O)N2CCC(C(=O)O)CC2)nnc1-c1ccncc1` gave ALDH1A1 block -1.9%.
For NNC(=O)c1ccc(Cn2cc(Cl)cn2)cc1 the results were ALDH1A1 block 11.2µM* and HPGD inh -4.5%.
For COc1cc(-c2noc(CCCC(=O)NCc3ccccc3)n2)cc(OC)c1OC the results were ALDH1A1 block -1.6%, HPGD inh -14.5% and IMPase inh -0.4.
For CC(=O)Nc1cc(C(=O)N(C)Cc2ccco2)ccc1Sc1ccc(C)cc1 the results were ALDH1A1 block -2.5%, HPGD inh -3.9% and IMPase inh 2.2.
Screening O=C1CCCC=C1[C@@H](O)CCOCc1ccccc1 returned ALDH1A1 block -5.5%[13.5 µM].
Screening COc1cc2cc3c4cc(OC)c(OC)cc4cc[n+]3c(C)c2cc1OC returned ALDH1A1 block inconclusive, HPGD inh 123.9% and IMPase inh 7.6[20.6 µM].
Screening CN(C)CC(O)COc1cc2ccccc2cc1C(=O)N1CCCCC1 (stereo not given) returned ALDH1A1 block -1.3%, HPGD inh 28.2µM* and IMPase inh 6.0.
For O=C(NCc1ccccc1)c1ccccc1C(=O)c1ncc[nH]1 the results were ALDH1A1 block 3.0%.
For CC(=O)OCC(=O)Nc1ccc(Cl)cc1Cl the results were ALDH1A1 block 0.6%, HPGD inh 20µM* and IMPase inh 5.8.
For O=S(=O)(CCSc1nc2ccccc2o1)Cc1ccccc1 the results were ALDH1A1 block 20µM*, HPGD inh -13.7% and IMPase inh 8.2.
`CC(=O)N1CCC2(CCCN(c3ccccc3)C2)CC1` gave ALDH1A1 block -4.7% and HPGD inh -10.0%.
COc1ccc(CNc2ccc(C)cc2)cc1Br was read as ALDH1A1 block -0.7%, HPGD inh -27.7% and IMPase inh -10.6.
For COc1ccccc1NC(=O)CC1Sc2ccc(C(F)(F)F)cc2NC1=O (stereo not given) the results were IMPase inh 0.9.
`CC1CN(c2ccc(Oc3ccccc3)cc2)c2nc3c(c(=O)[nH]c(=O)n3C)n2C1` (stereo not given) gave ALDH1A1 block -4.7%, HPGD inh 35.5µM* and IMPase inh 2.4.
COC(=O)c1ccccc1S(=O)(=O)N(CCCN1CCOCC1)Cc1cccs1 was read as ALDH1A1 block inconclusive, HPGD inh 0.4% and IMPase inh -3.3.
`CCC1CCc2c(sc(NC(=O)C3CC=CCC3C(=O)O)c2C#N)C1` (stereo not given) gave ALDH1A1 block 1.78µM* and HPGD inh 31.6µM*.
Cc1ccc(CN2CCN(CC(=O)NC(C)CCc3ccccc3)C2=O)cc1 (stereo not given) was read as ALDH1A1 block inconclusive, HPGD inh -12.7% and IMPase inh 3.4.
O=C(Oc1ccc(C(=S)N2CCOCC2)cc1Br)c1ccccc1F was read as ALDH1A1 block 25.1µM* and HPGD inh 31.6µM*.
O=C1CC(c2c(F)cccc2Cl)C2=C(COC2=O)N1 (stereo not given) was read as ALDH1A1 block inconclusive, HPGD inh -4.0% and IMPase inh 10.6[1.84 µM].
`O=C(O)CC1(CC(=O)NCc2ccccn2)CCCCC1` gave ALDH1A1 block 2.3%.
For COc1ccc(-c2cc(CNC(=O)CN3CCN(C)CC3)on2)cc1 the results were ALDH1A1 block inconclusive, HPGD inh -10.9% and IMPase inh 5.9.
Screening CCC(C)c1ccc(O)c(NC(=O)c2cccnc2)c1 (stereo not given) returned ALDH1A1 block 11.2µM*, HPGD inh -9.6% and IMPase inh 0.5.
`CCN(CC)c1ccc(/C=C(/C#N)C(=O)NCc2ccccc2)o1` gave ALDH1A1 block 2.82µM* and HPGD inh 15.8µM*.
Screening O=C(O)Cc1csc(-c2cccc(F)c2)n1 returned ALDH1A1 block 2.3%.
O=C(O)CCCCCN1C(=O)/C(=C\c2ccncc2)SC1=S was read as ALDH1A1 block -3.4% and HPGD inh -22.1%.
For COc1ccc(CNC(=O)C(CCSC)NC(=O)c2ccco2)cc1 (stereo not given) the results were ALDH1A1 block -5.3%, HPGD inh -3.3% and IMPase inh 6.1.
C1CCN2C[C@H]3C[C@H](CN4CCCCC34)C2C1 (stereo not given in full) was read as ALDH1A1 block 0.6% and HPGD inh -9.0%.
